From PubChem BioAssay AID1851 (National Center for Advancing Translational Sciences (NCATS), 2009)
In all, about 16,000 compounds went through this assay and about 5,800 (36%) were called active. Not shown: some 23% with an inconclusive outcome. Calls come from the whole dose curve; as a rule, active = well fitted curve in the direction sought with a large enough effect; inconclusive = small, poorly fitted or top-dose-only effect, or effect the other way; inactive = no such curve, though single readings can be large or run the other way. The list shows a part of the results.

Biological target: Cytochrome P450 2C19 (Homo sapiens) (UniProt P33261)
Sequence (P33261 whole entry, looked up): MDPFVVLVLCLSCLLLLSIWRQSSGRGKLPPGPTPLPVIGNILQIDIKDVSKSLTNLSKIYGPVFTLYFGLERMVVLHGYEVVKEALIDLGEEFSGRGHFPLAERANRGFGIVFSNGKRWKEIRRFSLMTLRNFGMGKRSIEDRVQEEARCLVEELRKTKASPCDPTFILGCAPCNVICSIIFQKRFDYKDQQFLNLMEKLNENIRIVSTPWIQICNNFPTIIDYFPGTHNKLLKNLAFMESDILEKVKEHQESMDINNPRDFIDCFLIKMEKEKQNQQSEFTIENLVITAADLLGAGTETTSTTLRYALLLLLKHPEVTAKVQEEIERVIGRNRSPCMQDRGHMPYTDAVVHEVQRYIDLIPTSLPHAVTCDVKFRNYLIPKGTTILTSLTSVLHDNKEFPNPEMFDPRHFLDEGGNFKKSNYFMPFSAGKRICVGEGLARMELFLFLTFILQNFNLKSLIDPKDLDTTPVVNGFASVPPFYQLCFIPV
Assay: Cytochrome panel assay with activity outcomes
Conditions: recombinant CYP, pro-luciferin dealkylation, luminescence, p450-cyp2c19; series mostly up to 57.1 µM
% is set by controls: 0 for no effect and ±100 for the full control effect.

activity, negative = inhibition, inactive:
Clc1ccc2c(NCCNc3ccnc4cc(Cl)ccc34)ccnc2c1 -22.5% [at 11.4 µM], C#CCCCO/N=C1/C[C@@H](O)[C@@H](O)[C@@H]2[C@@H]3C(=O)N([C@@H](C)c4ccccc4)C(=O)[C@H]3CC[C@H]12 -27.2% [at 11.4 µM], COc1cccc([C@H]2Oc3ccc(OC)cc3/C(=N\OC[C@@H](O)[C@@H]3O[C@@H]4OC(C)(C)O[C@@H]4[C@H]3O)[C@@H]2O)c1 -33% [at 11.4 µM], CC(=O)OC[C@@H]1O[C@@H](O/N=C2/C[C@@H](O)[C@@H](O)[C@@H]3[C@@H]4C(=O)N([C@@H](C)c5ccccc5)C(=O)[C@H]4CC[C@H]23)[C@H](OC(C)=O)[C@H](OC(C)=O)[C@@H]1OC(C)=O -3.3% [at 11.4 µM], Cc1cc2c(c(=O)o1)[C@@H](O)[C@H]1O[C@@H]1C2=O -1.32% [at 11.4 µM], CN1CCC(n2[nH]c(-c3ccccc3)c(Cc3ccccc3)c2=O)CC1 -29.5% [at 11.4 µM], N[C@@H](CC1=CS(=O)(=O)c2ccc(Cl)cc21)C(=O)O -36.6% [at 11.4 µM], CC(=O)OC[C@@H]1O[C@@H](O/N=C2/C[C@@H](O)[C@@H](O)[C@@H]3[C@H]4C(=O)N(c5ccc(F)cc5F)C(=O)[C@@H]4CC[C@H]23)[C@H](OC(C)=O)[C@H](OC(C)=O)[C@@H]1OC(C)=O -9.07% [at 11.4 µM], C/C(CCN1CCCCc2nc(C)c(C)cc21)=N\OC[C@@H](C)[C@H](OCc1ccccc1)C(C)C -22.2% [at 11.4 µM], CO[C@H]1COC(=O)C/C=C\[C@H](C)[C@@H](OC)COC(=O)[C@H](Cc2ccccc2)NC(=O)C/C=C\[C@@H]1C -37.5% [at 11.4 µM]

AC50, active:
O=C(CC1(O)CCCCC1)OC1CCCC1 1.58 µM, COc1ccccc1CNc1cc(-c2ccccc2OC)ncn1 1.58 µM, COc1ccccc1CNc1cc(-c2ccccc2C)ncn1 1 µM, N#C/C(=C\c1cc([N+](=O)[O-])c(N2CCCCC2)cc1N1CCCCC1)c1nn(-c2ccccc2)c(N)c1C#N 0.282 µM, CC1CCN(c2cc(N3CCC(C)CC3)c([N+](=O)[O-])cc2/C=C(\C#N)c2nn(-c3ccccc3)c(N)c2C#N)CC1 0.447 µM, O=C(NNC(=S)NCc1ccco1)c1ccc(Cl)s1 7.94 µM, COC(=O)C1=C(C)NC(C)=C(C(=O)OCCSc2ccccc2)[C@@H]1C 0.2 µM, NNC(=O)CNC(c1ccccc1)c1cc(Br)ccc1NC(=O)c1ccccc1Br (stereo not drawn) 7.08 µM, CC(C)c1ccc(OCc2ccc(C(=O)N3CCN(c4ccccn4)CC3)cc2)cc1 11.2 µM, Cc1c(/C=C2\SC(=O)N(CC(=O)Nc3ccc4c(c3)OCO4)C2=O)c2ccccc2n1C 2.51 µM, Cc1nn(-c2ccccc2)c(Cl)c1/C=N/NC(=O)c1ccco1 15.8 µM, CCn1c(=N)c(S(=O)(=O)c2ccc(F)cc2)cc2c(=O)n3ccccc3nc21 8.91 µM, CCOc1ccc(-n2c(SCC(=O)Nc3ccc4c(c3)OCCO4)nc3c(c2=O)SCC3)cc1 2.82 µM, O=C1CS/C(=C\[N+](=O)[O-])N1c1ccc(OC(F)(F)F)cc1 3.98 µM, COc1ccc(CCN2C(=NC(=O)CCC(=O)O)SC3CS(=O)(=O)CC32)cc1 (stereo not drawn) 14.1 µM, COc1cccc(Cn2c(=O)cnc3cnc(N(C)C)nc32)c1 2.51 µM, COc1ccc([C@@H](Nc2ncccn2)c2cc3c(cc2O)OCO3)cc1 0.316 µM, CCc1ccccc1NC(=O)c1ccc(-n2c(C)ccc2C)cc1 15.8 µM, Clc1ccc(COc2ccccn2)cc1Cl 2.24 µM, Cc1ccc(C(=O)C2=C(O)C(=O)N(CCCn3ccnc3)C2c2ccc(OC(C)C)cc2)o1 (stereo not drawn) 14.1 µM, CCOCCCn1cnc2c([nH]c3cc(OC)ccc32)c1=O 1.41 µM, CCCCCCCCC(=O)N/N=C/c1cccc(Br)c1 2 µM, Cn1cccc1C(=O)N1CCC[C@@]2(CCN(c3ccccc3)C2)C1 5.01 µM, O=C(Nc1cnn(Cc2ccc(Cl)cc2Cl)c1)c1cc(-c2cccs2)on1 4.47 µM, COC(=O)[C@@H]1C[C@H]1[C@@H](NC(=O)Oc1ccc(F)cc1)c1ccccc1 10 µM, CCOC(=O)n1c(=O)n(Cc2c(Cl)cccc2Cl)c2ccccc21 2 µM, O=C1NCC2=C1C(c1ccc(Br)cc1)Nc1ccccc1N2 (stereo not drawn) 8.91 µM, N=C(C[C@@H](O)COc1ccccc1-c1ccccc1)N1CCCCC1 31.6 µM, CC#C[C@]1(O)CC[C@H]2[C@@H]3CCC4=CC(=O)CCC4=C3[C@H](c3ccc(N(C)C)cc3)C[C@@]21C 7.94 µM, C=Cc1c(C)c2cc3nc(cc4[nH]c(cc5nc(cc1[nH]2)C(C)=C5CCC(=O)O)c(CCC(=O)OC)c4C)[C@@]1(C)C3=CC=C(C(=O)OC)[C@H]1C(=O)OC (tested in a mixture with another compound) 1.26 µM, Cc1ccc(OCCCn2c(=O)sc3ccccc32)cc1 0.708 µM, CN1C(=O)/C(=N\OC(=O)c2cccc3ccccc23)c2ccccc21 8.91 µM, Cc1cccc(C(=O)N2CCN(c3ccc([N+](=O)[O-])c(NCc4ccco4)c3)CC2)c1 7.94 µM, CSc1nc2ccccc2cc1/C=C(\C#N)c1cccc(Cl)c1 15.8 µM, COc1ccccc1-c1cc(Nc2ccn[nH]2)ncn1 6.31 µM, NC(=O)C1(N2CCCCC2)CCN(C(=O)c2cccn3c(=O)c4cc(Cl)ccc4nc23)CC1 14.1 µM, Oc1ccccc1-c1cc(-c2ccccc2)no1 7.94 µM, COc1ccc(C(=O)O/N=C/c2ccc(S(=O)c3ccc(Cl)cc3)nc2)cc1 (stereo not drawn) 14.1 µM, CCCCCCCNS(=O)(=O)c1cccc2c(Cl)cccc12 0.126 µM, O=C(c1ccccc1)c1nn(-c2ccccc2)c(=O)cc1C(F)(F)F 1.58 µM

AC50, inactive:
COc1ccc(NC(=O)C2(c3ccc(NC(=O)c4ccc(C)cc4)cc3)CCCC2)cc1, COc1ncc2nc(-c3cccc(C#N)c3)c(=O)n(CCC#N)c2n1, CC(C)C[C@H](NC(=O)[C@@H](O)[C@H](N)Cc1ccccc1)C(=O)O, CCS(=O)(=O)N1CCC(C(=O)NCc2ccco2)CC1, C=C1c2cccc(O)c2C(O)=C2C(=O)[C@@]3(O)C(O)=C(C(N)=O)C(=O)[C@@H](N(C)C)[C@@H]3[C@@H](O)[C@H]12, Nc1nc(Nc2ccccc2)nc2c1ncn2[C@@H]1O[C@@H](CO)[C@H](O)[C@@H]1O, N[C@H](C(=O)N[C@@H]1C(=O)N2C(C(=O)O)=C(Cl)CS[C@@H]12)c1ccccc1, Cc1ccc(NC(=S)N2CCN(C(=O)C3CCCO3)CC2)c(C)c1 (stereo not drawn), Cc1ccccc1NC(=O)c1cnc(Nc2nc3ccccc3s2)nc1C, O=C(O)CC(c1ccccc1)n1cnnn1 (stereo not drawn), N[C@H](C(=O)O)c1cccc(O)c1, COc1cccc(Cn2c(=O)c(-c3cn(C)c4ccccc34)nc3cnc(OC)nc32)c1, Cc1ccccc1N1C(=O)c2cc(S(N)(=O)=O)c(Cl)cc2N[C@H]1C, C[C@H]1CN(S(=O)(=O)c2cccc3cnccc23)CCN1, CCCc1ncc(C[n+]2ccccc2C)c(N)n1, N#CC(C#N)=C(N)/C(C#N)=C/c1ccc(O)cc1, CN1CCN(c2ncncc2-c2cccnc2)CC1, COCCNc1ncncc1-c1c(C)noc1C, O=C(O)/C(=C/c1c(C(=O)O)[nH]c2cc(Cl)cc(Cl)c12)c1ccccc1, C[N+](C)(CCCCCC[N+](C)(C)CCCN1C(=O)c2cccc3cccc(c23)C1=O)CCCN1C(=O)c2cccc3cccc(c23)C1=O, CCS(=O)(=O)N1CCCC(C(=O)NCCCOC(C)C)C1 (stereo not drawn), CC(C)NC(=O)CC(=O)N/N=C/c1ccc(F)cc1, CCCOc1ccc(-c2nc(N)n[nH]2)cc1, CC[n+]1c(P(=O)([O-])c2ccccc2)[nH]c2ccccc21, C[C@@](N)(Cc1ccc(O)cc1)C(=O)O, O=C(Oc1ccccc1[N+](=O)[O-])c1cccnc1, NNC(=O)c1ccncc1, CN[C@H](CC(=O)O)C(=O)O, O=C(Cn1cnc2ccccc2c1=O)NCCC(=O)Nc1ccc2c(c1)OCCO2, COCCNc1nc(-c2ccccc2OC)nc2ccccc12, O=C(O)CN(CCN(CC(=O)O)CC(=O)O)CCN(CC(=O)O)CC(=O)O, CCC(C)(C)N=C(NC#N)Nc1cccnc1, Cc1ccc(CNC(=O)CCNS(=O)(=O)c2ccc3c(c2)c(=O)n(C)c(=O)n3C)cc1, Cc1ccc(-c2c(C#N)c(N)n(-c3ccccc3)c(=O)c2C#N)cc1, N#Cc1cccc(-c2nc(Nc3ccccc3)c3ccccc3n2)c1, CN(C)c1nc2c(c(=O)[nH]c(=O)n2C)n1Cc1ccccc1Br, CN1CCN(CCc2ccc(Cl)c(Cl)c2)CC1, CCOc1ccc(Cc2nc(C)c(CC(=O)N3CCOCC3)c(=O)[nH]2)cc1
